T cruzi growth-1 – T. cruzi intracellular proliferation inhibitors, primary screen, cell-based, beta-gal Tulahuen parasites, NIH3T3 host, luminescence; T. cruzi beta-gal in NIH3T3, GalScreen luminescence, 90 h; inhibition, % at 8.34 µM; actives 5.9% (n = 77,000);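 active means mean inhibition above about 93%, with at least 55% of replicates each passing it, limit read from the data, passing the limit was not always enough; inconclusive means only one of those two conditions holds; inactive means neither condition holds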
Pf Dd2 inh – P. falciparum Dd2 growth inhibitors, primary screen, SYBR Green fluorescence, single dose replicates; 72 h; hits give low values; AID 1159554, 2015; activity change, % at 10 µM; actives 2.3% (n = 94,000); in the data active means activity change below about -80%; inconclusive means no clear call, values can overlap the other calls
C diff growth – C. difficile growth inhibitors, primary screen, HTS | Clostridium difficile clinical isolate growth, OD600, 24 h; hits give low values | growth activity, negative = inhibition, % at 16 µg/mL (by protocol) | actives 0.25% (n = 86,000) | AID 1259249, 2017;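 active means mean growth activity at or below -80% and every replicate also at or below -80%; inconclusive means mean at or below -80% but some replicate above -80%; inactive means mean growth activity above -80%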;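 further: 0% = DMSO wells and -100% = levofloxacin 16 µg/mL wells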
T cruzi growth-2 – T. cruzi intracellular proliferation inhibitors, confirmation, cell-based, NIH3T3 host, beta-gal parasite, luminescence, cherry-pick; shares compounds with T cruzi growth-1; T. cruzi beta-gal in NIH3T3, GalScreen luminescence, 90 h; inhibition, % at 8.35 µM; actives 72% (n = 5,600);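 active means mean replicate inhibition above about 95% and at least 55% of replicates individually reaching it, limit read from the data; inconclusive means only one of the two criteria is met; inactive means neither criterion is met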
T cruzi growth-3 – inhibitors of intracellular T. cruzi replication, confirmation, NIH3T3 host cells, beta-gal parasites, cherry-pick, set 2 | actives 21% (n = 5,600) | inhibition, % at 2.09 µM | AID 651740, 2012 | shares compounds with T cruzi growth-1 | T. cruzi beta-gal in NIH3T3, GalScreen luminescence, 90 h;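 active means mean inhibition above about 95%, with at least 55% of replicates also reaching it, limit read from the data; inconclusive means meets just one of the two conditions; inactive means meets neither condition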;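 further: plate controls were neutral control median for no effect and positive control median for full effect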
NIH3T3 tox – cytotoxicity in mouse NIH/3T3 fibroblasts, confirmation, cytotoxicity control for T. cruzi proliferation inhibitor project, cell-based, cherry-pick, single point | shares compounds with T cruzi growth-1 | NIH/3T3 viability, CellTiter-Glo ATP luminescence, 90 h | cytotoxicity (signal decrease), % at 8.35 µM | actives 14% (n = 5,600);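 active means mean signal decrease across replicates above about 35% based on untreated-well scatter, with enough replicates individually passing, limit read from the data; inconclusive means no rule stated though some were filed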;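 further: 0% = median of neutral control wells and 100% = median of positive control wells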
NIH3T3 tox 2 – NIH/3T3 fibroblast cytotoxicity, confirmation, cytotoxicity control, cell-based, cherry-pick, single point, set 2; shares compounds with T cruzi growth-1; AID 651744, 2012; inhibition, % at 24.9 µM; NIH/3T3 viability, CellTiter-Glo ATP luminescence, 90 h; actives 56% (n = 5,600);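 active means mean loss of cell viability signal at or above a set limit, and enough replicates individually reaching it; inconclusive means meets only the mean limit or only the replicate share; inactive means meets neither condition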;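 further: 0% = median of neutral control wells and 100% = median of positive control wells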
* = called active by the depositor; ? = inconclusive; . = no result shown. The list is not random: actives were taken first. Their share in the collection is about 6.7%.

SMILES	T cruzi growth-1	Pf Dd2 inh	C diff growth	T cruzi growth-2	T cruzi growth-3	NIH3T3 tox	NIH3T3 tox 2
O=S(=O)(c1cccs1)N1CCCCN2[C@H](CO)[C@H](c3ccc(C4=CCCCC4)cc3)[C@H]2C1	105*	-50	49	107*	56	30	104*
CO[C@H]1CN(C)C(=O)c2cc(NS(C)(=O)=O)ccc2OC[C@@H](C)N(CCC(F)(F)F)C[C@@H]1C	-15	13	.	.	.	.	.
O=C(Nc1cc(F)ccc1F)N1CCCCN2[C@H](C1)[C@@H](c1ccc(-c3cncnc3)cc1)[C@@H]2CO	105*	14	4	4	-14	-16	-2
C[C@H](O)C#Cc1cnc2c(c1)C(=O)N([C@@H](C)CO)C[C@H](C)[C@H](CN(C)CC1CCOCC1)O2	.	-44	-4	.	.	.	.
CNC[C@H]1Oc2ccc(NC(=O)NC(C)C)cc2C(=O)N([C@@H](C)CO)C[C@H]1C	-10	12	1	.	.	.	.
N#C[C@@H]1[C@H](c2ccc(C3=CCCCC3)cc2)[C@H](CO)N1C(=O)c1ccccn1	101*	-15	7	100*	105*	16	15
CC(C)C#Cc1ccc([C@H]2[C@@H](CO)N3CCCCN(C(=O)c4ccc(F)cc4)C[C@@H]23)cc1	84	1	44	.	.	.	.
COc1ccc(NC(=O)Nc2ccc3c(c2)C(=O)N([C@H](C)CO)C[C@@H](C)[C@@H](CN(C)Cc2ccccc2)OCCCC[C@@H](C)O3)cc1	103*	-73	-6	111*	83	8	53*
C[C@H](O)C#Cc1cnc2c(c1)C(=O)N([C@H](C)CO)C[C@H](C)[C@H](CN(C)C(=O)Cc1ccccn1)O2	36	21	-1	.	.	.	.
C[C@@H]1CCCCO[C@@H](CN(C)C(=O)C2CCCCC2)[C@H](C)CN([C@@H](C)CO)C(=O)c2cc(NC(=O)Cc3ccccc3)ccc2O1	50	-14	-2	.	.	.	.
CC(C)C#Cc1ccc2c(c1)O[C@@H](CN(C)C(=O)c1ccncc1)[C@@H](C)CN([C@@H](C)CO)S2(=O)=O	102*	2	-1	100*	?	23	45*
COCC#Cc1ccc2c(c1)O[C@@H](CN(C)Cc1ccncc1)[C@@H](C)CN([C@@H](C)CO)S2(=O)=O	?	12	1	97*	71	20	18
CCCNC(=O)[C@@H]1[C@@H](CO)[C@@H]2Cn3c(ccc(-c4cccc(F)c4)c3=O)[C@H]1N2C(=O)CC	10	0	-3	.	.	.	.
CC(C)C(=O)Nc1ccc2c(c1)C(=O)N(C)[C@@H]1CC[C@@H](CC(=O)NC3CCCC3)O[C@@H]1CO2	-12	4	-1	.	.	.	.
COCC(=O)N(C)C[C@H]1Oc2cc(-c3cccnc3)ccc2S(=O)(=O)N([C@@H](C)CO)C[C@H]1C	-13	13	-1	.	.	.	.
C[C@H](CO)N1C[C@H](C)[C@H](CN(C)S(C)(=O)=O)Oc2ccc(NC(=O)Cc3ccccc3)cc2CC1=O	-9	-4	-1	.	.	.	.
CO[C@@H]1CN(C)C(=O)c2ccc(NC(=O)c3nc4ccccc4s3)cc2OC[C@H](C)N(Cc2ccncc2)C[C@H]1C	.	-61	.	.	.	.	.
C[C@H]1CCCCO[C@H](CN(C)C(=O)Nc2ccc3c(c2)OCO3)[C@@H](C)CN([C@@H](C)CO)C(=O)c2cc(NC(=O)Cc3ccccc3)ccc2O1	?	?	-1	90	60	-7	23
COc1ccccc1-c1cn(CC[C@H]2CC[C@H](NC(=O)NC(C)C)[C@H](CO)O2)nn1	24	-5	0	.	.	.	.
O=C(Nc1ccc(F)cc1)N1CCCCN2[C@H](CO)[C@@H](c3ccc(C#CC4CC4)cc3)[C@H]2C1	113*	-25	13	111*	84	28	105*
CCCNC(=O)N(C)C[C@@H]1Oc2ncc(C#CCc3ccccc3)cc2C(=O)N([C@@H](C)CO)C[C@@H]1C	.	-46	-5	.	.	.	.
